Drawing on PubChem BioAssay (NCI), this text covers growth for eight compounds.

Compounds without any hit were thinned out: in the full panel of roughly 83,000, 20% have a hit.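 For each line, cells grew in 96-well plates with the test compound present at a single concentration for 48 hours.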 Values without a mark were called inactive. The source made the active and inactive calls. How the source made its calls: active means growth percent below 10; inactive means the rest.

Some test systems named below: DU-145 prostate; K-562 leukemia; MALME-3M melanoma; MDA-MB-231 breast; RXF 393 renal; SF-268 CNS; SF-295 CNS; SF-539 CNS; UACC-257 melanoma; M14 melanoma; HCT-15 colon; HT29 colon; SNB-75 CNS; SNB-19 CNS; U251 CNS; PC-3 prostate; SK-MEL-5 melanoma; UACC-62 melanoma; LOX IMVI melanoma; SK-MEL-28 melanoma.
What all share (test): NCI-60 one-dose screen, 48 h (100 = growth as untreated, 0 = no growth, -100 = all killed)
Holding throughout (settings): 10 µM unless noted

In the case of `COc1ccc(OC)c(/C=N/Nc2ncnc3c2c(C)nn3C)c1`, the growth in the test on DU-145 prostate is 108%; with K-562 leukemia, 93.2%; with MALME-3M melanoma it was 119%; in the test on MDA-MB-231 breast, 81%; in the test with RXF 393 renal, 96.9%; with SF-268 CNS, 87.1%. Also, the growth in the test with SF-295 CNS is 99.7%; in the test with SF-539 CNS, 105%; in the test with UACC-257 melanoma, 112%; in the test on M14 melanoma, 101%; in the test on HCT-15 colon, 100%; in the test on HT29 colon, 88.3%. In addition, the growth in the test on SNB-75 CNS is 104%; in the test on SNB-19 CNS, 98.3%; in the test on U251 CNS it was 96.6%; in the test on PC-3 prostate, 99.6%; in the test with SK-MEL-5 melanoma, 98%; with UACC-62 melanoma, 93.5%. For the same compound, the growth in the test with LOX IMVI melanoma is 99.5%; in the test on SK-MEL-28 melanoma, 98.8%.
For `CCCNC(=O)Nc1ccc2cc3ccc(NC(=O)NCCC)cc3nc2c1`, the growth was 118% with DU-145 prostate; 60.8% in the test on K-562 leukemia; 79.1% in the test on MALME-3M melanoma; 98.8% with MDA-MB-231 breast; 77.7% in the test on RXF 393 renal; 84.3% with SF-268 CNS. For the same compound, the growth was 115% with SF-295 CNS; 66.5% in the test with SF-539 CNS; 87.5% in the test on UACC-257 melanoma; 89.1% in the test on M14 melanoma; 94.5% in the test with HCT-15 colon; 98.5% with HT29 colon. Also, the growth with SNB-75 CNS was 71.7%; in the test on SNB-19 CNS, 68.1%; in the test on U251 CNS it was 61.2%; in the test on PC-3 prostate, 81.5%; in the test with SK-MEL-5 melanoma, 81.8%; in the test on UACC-62 melanoma, 91.5%. Moreover, the growth in the test on LOX IMVI melanoma was 72.2%; in the test on SK-MEL-28 melanoma, 81.9%.
For the compound `COC1=CC(c2ccc[nH]2)=N/C1=C\c1[nH]c(C)c(CC(=O)NCc2ccccc2)c1C`, the growth is 34.7% with DU-145 prostate; 0.172% (active) with K-562 leukemia; -42.2% (active) with MALME-3M melanoma; 0.672% (active) in the test with MDA-MB-231 breast; 30.5% with RXF 393 renal; 11.3% in the test on SF-268 CNS. In addition, the growth was -55.5% (active) in the test with SF-295 CNS; 2.49% (active) in the test with SF-539 CNS; -19.4% (active) in the test on UACC-257 melanoma; -49% (active) with M14 melanoma; -26% (active) in the test on HCT-15 colon; 15.1% in the test on HT29 colon. In addition, the growth in the test on SNB-75 CNS is 58.3%; in the test with SNB-19 CNS, -1.25% (active); in the test with U251 CNS it was 18.7%; in the test on PC-3 prostate it was 12%; with SK-MEL-5 melanoma, -64% (active); in the test on UACC-62 melanoma, -30.5% (active). The growth with LOX IMVI melanoma is -76.1% (active); in the test with SK-MEL-28 melanoma, 22.1%.
Take `O=C1NC(=C(Cl)Cl)/C(=N\S(=O)(=O)NCc2ccccc2)N1`: the growth in the test on DU-145 prostate was 105%; in the test on K-562 leukemia it was 81.4%; in the test on MALME-3M melanoma, 104%; with MDA-MB-231 breast it was 115%; with RXF 393 renal, 113%; with SF-268 CNS, 102%. In addition, the growth with SF-295 CNS is 114%; in the test with SF-539 CNS, 93.7%; in the test on UACC-257 melanoma it was 85.6%; in the test with M14 melanoma, 94.3%; in the test on HCT-15 colon it was 105%; in the test on HT29 colon it was 108%. Besides, the growth with SNB-75 CNS is 84.6%; with SNB-19 CNS it was 91.2%; with U251 CNS, 91%; in the test on PC-3 prostate, 95.6%; in the test on SK-MEL-5 melanoma it was 96.6%; in the test with UACC-62 melanoma, 85.5%. Besides, the results for the growth in the test on LOX IMVI melanoma and in the test on SK-MEL-28 melanoma were 93.8% and 103%, respectively.
Take `O=C1NC2(Nc3ccccc31)C(=O)Nc1c(Cl)cc(Cl)cc12` (stereo not given): the growth in the test with DU-145 prostate was 117%; with K-562 leukemia, 99.4%; with MALME-3M melanoma it was 102%; in the test on MDA-MB-231 breast, 94.9%; in the test on RXF 393 renal it was 115%; with SF-268 CNS it was 96.8%. Besides, the growth with SF-295 CNS is 101%; in the test on SF-539 CNS, 100%; in the test with UACC-257 melanoma, 110%; in the test with M14 melanoma, 101%; in the test on HCT-15 colon it was 108%; with HT29 colon, 107%. In addition, the growth with SNB-75 CNS was 80%; in the test on SNB-19 CNS it was 104%; with U251 CNS, 104%; with PC-3 prostate it was 103%; with SK-MEL-5 melanoma, 99.9%; in the test with UACC-62 melanoma it was 101%. Also, the growth in the test on LOX IMVI melanoma is 95.9%; in the test with SK-MEL-28 melanoma it was 118%.
For `CCSc1nc2scc(C)c2c(=O)[nH]1`, the growth with DU-145 prostate was 105%; in the test on K-562 leukemia, 99.9%; in the test with MALME-3M melanoma, 106%; with MDA-MB-231 breast, 104%; in the test with RXF 393 renal, 112%; with SF-268 CNS, 100%. In addition, the growth is 99.2% with SF-295 CNS; 99.2% in the test on SF-539 CNS; 105% in the test with UACC-257 melanoma; 107% in the test with M14 melanoma; 104% in the test on HCT-15 colon; 105% in the test on HT29 colon. For the same compound, the growth with SNB-75 CNS was 90.2%; with SNB-19 CNS, 96.5%; in the test with U251 CNS, 97.1%; with PC-3 prostate, 98.7%; with SK-MEL-5 melanoma, 99.9%; in the test on UACC-62 melanoma it was 94.1%. In addition, the growth in the test with LOX IMVI melanoma is 99.7%; in the test on SK-MEL-28 melanoma, 105%.
For `O=S(=O)(NCCNc1nccc(-c2c(-c3ccc(F)c(O)c3)nc3sccn23)n1)c1ccc(O)cc1`, the growth with DU-145 prostate was 43.8%; in the test with K-562 leukemia it was 28.9%; with MALME-3M melanoma, 31%; in the test on MDA-MB-231 breast, 45.6%; with RXF 393 renal it was 25.8%; in the test on SF-268 CNS it was 37%. Besides, the growth in the test on SF-295 CNS was 60.2%; in the test on SF-539 CNS, 81.2%; with UACC-257 melanoma it was 58.9%; in the test on M14 melanoma, 27.2%; in the test on HCT-15 colon, 33.1%; in the test with HT29 colon it was 17%. Further, the growth in the test with SNB-75 CNS is 58.9%; in the test on SNB-19 CNS, 56.3%; in the test on U251 CNS it was 56.8%; in the test on PC-3 prostate it was 22.4%; in the test with SK-MEL-5 melanoma, 5.55% (active); in the test with UACC-62 melanoma it was 17.4%. Besides, the results for the growth in the test with LOX IMVI melanoma and in the test on SK-MEL-28 melanoma were 32.2% and 55.2%, respectively.
Regarding `O=C(CN1CCOCC1)Nc1nc(-c2cc3ccccc3oc2=O)cs1`, the growth is 106% with DU-145 prostate; 96.3% in the test with K-562 leukemia; 102% in the test on MALME-3M melanoma; 93.6% in the test on MDA-MB-231 breast; 109% in the test on RXF 393 renal; 90.1% with SF-268 CNS. Besides, the growth in the test on SF-295 CNS was 101%; in the test with SF-539 CNS it was 97.6%; with UACC-257 melanoma, 106%; in the test on M14 melanoma, 101%; in the test with HCT-15 colon it was 104%; in the test on HT29 colon, 103%. The growth is 82.2% in the test on SNB-75 CNS; 101% in the test on SNB-19 CNS; 98.7% in the test with U251 CNS; 97.5% with PC-3 prostate; 99.2% with SK-MEL-5 melanoma; 92.5% in the test with UACC-62 melanoma. Further, the growth in the test with LOX IMVI melanoma is 95.6%; in the test with SK-MEL-28 melanoma, 104%.
